# PLK1 PBD inh – qHTS for Inhibitors of PLK1-PDB (polo-like kinase 1 - polo-box domain): Primary Screen | AID 720504, 2013 | 360,000 tested, 2.8% active | Plk1 PBD binding of FITC phosphopeptide, fluorescence polarization | Serine/threonine-protein kinase PLK1 (Homo sapiens), P53350 | Potency, µM, actives largely listed as inhibitors; also: series mostly up to about 57 µM; nearly all actives have a fitted effect of over 65% in size
# Target sequence (P53350 whole entry, looked up, the tested form may be a part): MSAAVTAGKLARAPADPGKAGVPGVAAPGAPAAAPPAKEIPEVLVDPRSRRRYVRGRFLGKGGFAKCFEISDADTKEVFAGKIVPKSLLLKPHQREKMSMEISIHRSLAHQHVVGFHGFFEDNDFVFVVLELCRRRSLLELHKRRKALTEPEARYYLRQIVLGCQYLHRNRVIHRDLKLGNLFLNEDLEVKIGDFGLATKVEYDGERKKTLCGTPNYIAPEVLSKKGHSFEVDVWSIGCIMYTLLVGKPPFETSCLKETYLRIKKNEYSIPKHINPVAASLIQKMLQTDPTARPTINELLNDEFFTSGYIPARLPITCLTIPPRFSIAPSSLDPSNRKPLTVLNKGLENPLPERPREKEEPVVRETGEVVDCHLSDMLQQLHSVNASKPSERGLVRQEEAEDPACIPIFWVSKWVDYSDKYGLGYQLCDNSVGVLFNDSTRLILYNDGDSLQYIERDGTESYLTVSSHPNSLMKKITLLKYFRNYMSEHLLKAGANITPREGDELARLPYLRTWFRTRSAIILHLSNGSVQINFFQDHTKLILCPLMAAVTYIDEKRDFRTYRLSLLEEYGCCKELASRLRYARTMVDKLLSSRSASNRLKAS
# GCN5L2 inh – qHTS Assay for Inhibitors of GCN5L2 | Histone acetyltransferase KAT2A (Homo sapiens), Q92830 | GCN5L2 HAT assay, ThioGlo1 CoA-SH fluorescence | Potency, µM (highest dose often 58.9 µM), actives largely listed as inhibitors | 390,000 tested, 0.21% active | AID 504327, 2011
#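 GCN5L2 (20 nM) in 50mM HEPES pH 7.5, 0.1mM EDTA, 0.01% Tween-20 preincubated 15 min with compounds at room temperature. Reaction started with H3(1-25) 75uM, acetyl-CoA 70uM, ThioGlo1 50uM; CoA-thiol fluorescence (Ex340/Em540) read at 0 and 20 min.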
# VDR inh – Inhibitors of the vitamin D receptor (VDR): qHTS; Vitamin D3 receptor (Homo sapiens), P11473; VDR-SRC2-3 peptide fluorescence polarization, 2 h; Potency, µM, usual class: inhibitors; 400,000 tested, 0.93% active
#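 Measured by FP: displacement of SRC2-3 coactivator peptide from VDR by library compounds, following a two-hour ambient incubation.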
# ALOX12 inh – Primary qHTS assay for inhibitors of human arachidonate 12S-lipoxygenase (ALOX12): Round 2; Polyunsaturated fatty acid lipoxygenase ALOX12 (Homo sapiens), P18054; purified 12hLO, xylenol orange hydroperoxide absorbance; Potency, µM (doses to about 108 µM), hits mostly inhibitors; 580,000 tested, 1.1% active
#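 Purified human 12hLO (150 nM final) in 25 mM Hepes, 0.01% Triton X-100, pH 7.0 was preincubated 15 min at room temperature with compound. Then 40 uM arachidonic acid was added, 30 min. Hydroperoxide was read by Fe-XO absorbance ratio 573/405 nm.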
# A number is an active result; 0 = inactive; ? = inconclusive; - = no result shown. Only some compounds are listed: those with a hit (about 3% of all), similar ones and a draw of the others. Calls follow the shape of the dose curve; as a rule, active = well fitted curve in the direction sought with a large enough effect; inconclusive = small, poorly fitted or top-dose-only effect, or another doubt; inactive = no such curve, though single readings can be large; an effect the other way counts as inactive or inconclusive.
SMILES,PLK1 PBD inh,GCN5L2 inh,VDR inh,ALOX12 inh
CC(C)(C)OC(=O)N(CCc1ccccc1)Cc1cccc(OCc2cccc(NC(=O)c3ccccc3)c2)c1,24µM,-,?,0
COC(=O)CCCn1cc(CN2CC(N3CCN(Cc4cccc(C)c4)CC3)CS2(=O)=O)nn1 (stereo unspecified),0,-,-,7.08µM
CCOC(=O)Cc1csc(NC(=O)NC2(C(F)(F)F)Oc3ccccc3O2)n1,11.9µM,0,?,?
O=C(NN=C1CCCCCC1)c1cc(-c2ccccc2)nc2ccccc12,3µM,0,0,0
NS(=O)(=O)Oc1ccccc1,0,0,0,?
COC(=O)c1[nH]c2ccc(Cl)cc2c1NC(=O)c1ccccc1[N+](=O)[O-],0,0,0,0
O=C1C(=O)c2cccnc2-c2ncccc21,?,-,-,3.98µM
Brc1ccc(CN2CCN(Cc3c[nH]c4ccccc34)CC2)cc1,0,0,0,?
CCn1cc(S(=O)(=O)N2CCN(c3ccc(C(C)=O)cc3)CC2)cn1,-,-,-,0
O=C1/C(=C/c2cccc(Br)c2)SC(=S)N1/N=C/c1cc([N+](=O)[O-])ccc1O,18.9µM,0,?,0
CCNC(=O)C(C)Sc1nnc(-c2cccs2)n1C1CC1 (stereo unspecified),-,-,-,0
C=C(C)CNC(=S)NNC(=O)CCn1c2cc(Cl)ccc2c2ccc(Cl)cc21,0,0,0,?
N#CC(C#N)=Cc1cc2ccccc2nc1N1CCCCC1,?,0,71µM,0
CC1CCCCN1S(=O)(=O)c1ccc2nc(N3CCCCCC3)ccc2c1 (stereo unspecified),-,-,-,13µM
COc1ccccc1-c1noc(-c2cc(OC)c(OC)c(OC)c2)n1,8.4µM,0,?,0
O=[N+]([O-])CC(c1ccc(F)cc1)c1c[nH]c2ccccc12 (stereo unspecified),0,0,0,0
Cc1sccc1/C=N/NC(=O)C1CC1,-,-,-,0
COC(=O)c1c(NC(=O)c2c(-c3c(Cl)cccc3Cl)noc2C)sc(C)c1C,-,-,-,0
Cc1nc(NC(=S)NC(=O)c2cncc(Br)c2)ccc1Br,21.2µM,0,?,0
CS(=O)(=O)N1CCc2cc(-c3csc(NCC4CCCO4)n3)ccc21 (stereo unspecified),?,0,0,0
O=C(COc1ccc2c(-c3ccccc3)cc(=O)oc2c1)NCc1ccccn1,0,0,0,0
Cc1ccc(S(=O)(=O)N(CC(=O)Nc2ccccc2C(=O)O)c2ccc(Cl)cc2)cc1,38µM,0,0,?
C=CCc1cccc(OC)c1OCCOCCNCCO,0,0,0,2.2µM
CC(C)(C)NC(=O)C(=O)NCCC1=CCCCC1,21.2µM,0,0,0
O=C(O)c1ccc2c(c1)C(=O)N(c1cccc(C(=O)/C=C/c3ccccc3)c1)C2=O,42µM,0,?,0
SMILES,PLK1 PBD inh,GCN5L2 inh,VDR inh,ALOX12 inh
C=CCc1cccc2cc(NC(C)=O)c(=O)oc12,27µM,0,0,0
COCCNc1nnc(SCC(=O)NNC(=O)c2ccccc2)s1,27µM,0,0,0
COc1ccc(Cl)cc1C(=O)N1CCC2(CC1)NC(=O)N(c1ccccc1)N2,-,-,-,1.8µM
O=C(NC(NNc1ccc([N+](=O)[O-])cc1)(C(F)(F)F)C(F)(F)F)c1ccc(Cl)cc1,0,0,79µM,35µM
CC1CCN(S(=O)(=O)c2cccc(-c3nnc(-c4cccnc4)o3)c2)CC1,15µM,0,?,0
Cc1nc(Nc2nc(CCC(C)C)cc(=O)[nH]2)nc2ccccc12,-,-,-,0
Cc1cnc(CCNC(=O)Nc2ccc3c(c2)OCCO3)n1C1CCC1,-,-,-,0
O=[N+]([O-])c1ccc2[nH]c(=S)[nH]c2c1,26.7µM,-,0,?
COc1cc(/C=C2\SC(c3ccc(C)cc3)=NC2=O)cc(OC)c1OC,0,0,?,-
O=C(/C=C/c1ccccn1)c1ccc(Br)cc1O,?,0,0,?
COc1cc(C(=O)NC(=S)Nc2ccc3c(c2)OCO3)cc(OC)c1OC,0,0,0,0
Cc1[nH]c2ccc(Br)cc2c(=S)c1C/C=C/Cl,24µM,0,?,?
C/C(=N\Nc1ccc(C)c(Cl)c1)c1ccncc1,0,0,0,44.7µM
Cc1occc1-c1nnc(SCC(=O)c2ccc(Cl)cc2)n1C,0,0,?,0
O=C1COc2ccc(-c3csc(NCC4CCCO4)n3)cc2N1 (stereo unspecified),0,0,0,44.7µM
NCCC1C2CC3CC(C2)CC1C3 (stereo unspecified),-,-,-,0
COC(=O)c1ccc(NC(=O)CSc2ccccn2)cc1,0,0,0,?
COC(=O)CCCCCN1C(=O)/C(=C\c2ccncc2)SC1=S,0,0,79µM,?
N=C1SC(CC(=O)Nc2ccc([N+](=O)[O-])cc2)C(=O)N1c1ccccc1 (stereo unspecified),0,0,0,?
Cc1sc2c(c1C)CN(C(C)C)CN2C(=O)c1ccccc1,-,-,-,6.31µM
CCSC1=NSC2=NC(=O)/C(=C\c3coc4ccccc4c3=O)C(=N)N12,17µM,?,79µM,45µM
CC1(CCc2ccc3c(c2)OCO3)NC(=O)c2ccccc2N1 (stereo unspecified),8.4µM,0,?,0
O=C(O)/C(=C\c1ccc(-c2ccccc2[N+](=O)[O-])o1)c1ccccc1,37.7µM,0,0,?
Cc1sc(NC(=O)c2cc(-c3ccc(Cl)cc3)nc3ccccc23)c(C(N)=O)c1C,13.4µM,?,0,?
c1ccc(-c2cc(-c3ccccc3)on2)cc1,13µM,0,?,0
SMILES,PLK1 PBD inh,GCN5L2 inh,VDR inh,ALOX12 inh
C[C@H](NC(=O)[C@H]1N2C(=O)c3ccccc3C2SC1(C)C)C(=O)NCc1ccc(F)cc1 (stereo partly specified),-,-,-,0
CC(=O)c1cc(NC(=O)c2cccc(C(F)(F)F)c2)c(=O)oc1C,23.8µM,0,?,0
CC(C)S(=O)(=O)C1=NSC2=NC(=O)/C(=C\c3ccc(-c4ccccc4)o3)C(=N)N21,30µM,0,?,25µM
NS(=O)(=O)c1ccc(-c2ccc(/C=N/Nc3ccc(S(=O)(=O)Nc4ccccc4)cc3[N+](=O)[O-])o2)cc1,-,-,-,0
C/C(=N/NC(=O)CNC(=O)c1ccccc1F)c1ccc2c(c1)CCCC2,8.44µM,0,0,0
COc1cccc(/C=C/C(=O)c2ccc(NC3=NCCCS3)cc2)c1,0,0,?,0
Cc1ccccc1-n1c(=O)/c(=C\c2ccco2)s/c1=C(/C#N)C(=O)Nc1ccccc1,0,0,0,35µM
COCCNC(=O)C1(C)CCCN(CCC(=O)c2ccc(Br)cc2)C1 (stereo unspecified),9.47µM,-,-,0
O=C(Nc1ccc(N2CCOCC2)c(Cl)c1)c1cccc2ccccc12,-,-,-,0
O=C(O)c1cccc2c(-c3ccccc3)c(-c3ccccc3)[nH]c12,24µM,0,0,0
O=C(CSc1nc(-c2cccs2)nc2ccccc12)N1CCCCC1,-,-,-,0
CCOc1ccc2nc(NC(=O)CSc3nc(-c4ccccc4)c(C#N)c(=O)[nH]3)sc2c1,21µM,?,0,?
O=C(COc1ccccc1)Nc1cc(S(=O)(=O)N2CCOCC2)ccc1N1CCCC1,0,0,0,0
CC(C)Cc1nnc(NC(=O)CS(=O)(=O)Cc2ccccc2)s1,24µM,0,0,?

# Compound activity as filed in PubChem.
